PubChem BioAssay (Tox21)
Inconclusive results are not listed. The source made the active and inactive calls. Unless noted, calls come from the whole dose curve; as a rule, active = well fitted curve in the direction sought with a large enough effect in the repeat runs; inconclusive = weak or mixed curves; inactive = no such curve, though single readings can be large; an effect the other way counts as inactive or inconclusive.

Legend:
[1] = Human pregnane X receptor (PXR) small molecule agonists, qHTS cell viability counter screen (AID 1346977); note: nearly all actives have a fitted effect of over 50% in size; note: potency is the fitted concentration of half-maximal effect
How it was run: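 Viability counter screen: CellTiter-Fluor signal in PXR-Luc HepG2 cells, 24hr compound exposure, 37C, 5% CO2.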

[2] = Caspase-3/7 induction in HepG2 cells by small molecules, qHTS assay (AID 1346978); note: nearly all actives have a fitted effect of over 15% in size
How it was run: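 Wild-type HepG2 cells (2,000/well) were settled 5 h at 37 C, 5% CO2, then exposed to compounds in DMSO for 17 h. Caspase-3/7 activity was read by luminescence 30 min after adding Caspase-Glo 3/7 reagent at room temperature.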

[3] = Caspase-3/7 induction in CHO-K1 cells by small molecules, qHTS cell viability counter screen (AID 1346979); note: nearly all actives have a fitted effect of over 35% in size
How it was run: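 Viability readout by fluorescence (CellTiter-Fluor) on wild-type CHO-K1 cells exposed for 16hr at 37C and 5% CO2 to compounds delivered in DMSO; reagent incubated 1hr before reading.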

[4] = Caspase-3/7 induction in CHO-K1 cells by small molecules, qHTS assay (AID 1346980); note: nearly all actives have a fitted effect of over 15% in size
How it was run: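 Wild-type cells were seeded at 1,500 per well and settled 5 hr at 37 C, 5% CO2, then exposed to DMSO-dissolved compounds for 17 hr. Caspase-Glo 3/7 reagent was added, and luminescence was read after 30min at room temperature.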

[5] = Caspase-3/7 induction in HepG2 cells by small molecules, qHTS cell viability counter screen (AID 1346981); note: series mostly up to about 92 µM; nearly all actives have a fitted effect of over 30% in size
How it was run: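 The parent HepG2 line is plated at 2,000 cells per well and rested 5 hr before compound pinning from DMSO stocks. Following a 16-hr treatment at 37 C, a fluorogenic live-cell substrate (CellTiter-Fluor) reports viability after 1 hr.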

[6] = target: Nuclear receptor subfamily 1 group I member 2 (Homo sapiens) (UniProt O75469); experiment: Human pregnane X receptor (PXR) small molecule agonists, qHTS assay (AID 1346982); note: nearly all actives have a fitted effect of over 35% in size
How it was run: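 After plating in 5% charcoal-stripped FBS and a 5 hr rest, PXR-Luc HepG2 cells received compounds in DMSO. Following 24 hr at 37 C, ONE-Glo was added and light output read.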

[7] = target: Acetylcholinesterase (Homo sapiens) (UniProt P22303); experiment: Acetylcholinesterase (AChE) small molecule antagonists: colormetric cell-based qHTS assay (AID 1347395; calls by dose curve; note: nearly all actives have a fitted effect of over 30% in size)
How it was run: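 Homogeneous whole-cell format. SH-SY5Y cells seeded overnight, dosed with compound (30 min, 37 C, 5% CO2), then given DTNB/acetylthiocholine cocktail for 90 min at 37 C; colorimetric signal.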

[8] = target: Acetylcholinesterase (Homo sapiens) (UniProt P22303); experiment: Acetylcholinesterase (AChE) small molecule antagonists: fluorescence cell-based qHTS assay (AID 1347398; calls by dose curve; note: nearly all actives have a fitted effect of over 50% in size); settings: Potency: AChE activity
How it was run: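 Using neuroblastoma SH-SY5Y cells as the enzyme source, test chemicals are preincubated 30 min at 37 C; AChE-driven acetylthiocholine cleavage is then quantified by thiocholine-dependent Thiolite Green fluorescence after 40 min at room temperature.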

[9] = target: Cytochrome P450 2D6 (Homo sapiens) (UniProt P10635); experiment: Cytochrome P450 Family 2 Subfamily D Member 6 (CYP2D6) small molecule antagonists: luciferase reporter qHTS assay (AID 1671196); note: nearly all actives have a fitted effect of over 50% in size; note: potency is the fitted concentration of half-maximal effect; for activity change, negative = inhibition: series mostly up to about 120 µM
How it was run: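 Quantitative HTS of Tox21 chemicals against CYP2D6 using a luminescent proluciferin substrate. After NADPH addition, 1 h room-temperature reaction; luminescence recorded 20 min post detection reagent.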

[10] = target: Cytochrome P450 2C19 (Homo sapiens) (UniProt P33261); experiment: Cytochrome P450 Family 2 Subfamily C Member 19 (CYP2C19) small molecule antagonists: luciferase reporter qHTS assay (AID 1671197); note: nearly all actives have a fitted effect of over 65% in size; note: potency is the fitted concentration of half-maximal effect; for activity change, negative = inhibition: series mostly up to about 120 µM
How it was run: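 P450-Glo CYP2C19 screening system; proluciferin substrate; DMSO compound stocks; 10 min RT preincubation; NADPH regeneration, 1 h at 37C; luciferin detection reagent, 20 min RT; luminescence as RLU.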

[11] = target: Cytochrome P450 2C9 (Homo sapiens) (UniProt P11712); experiment: Cytochrome P450 Family 2 Subfamily C Member 9 (CYP2C9) small molecule antagonists: luciferase reporter qHTS assay (AID 1671198); note: nearly all actives have a fitted effect of over 50% in size; note: potency is the fitted concentration of half-maximal effect; for activity change, negative = inhibition: series mostly up to about 120 µM
How it was run: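 CYP2C9 activity was measured with a P450-Glo proluciferin substrate. Enzyme–substrate mix was held with compound for 10 min at room temperature, then NADPH regeneration solution was added for 1 h at 37C. Luciferin product was read as luminescence.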

[12] = target: Acetylcholinesterase (Homo sapiens) (UniProt P22303); experiment: Acetylcholinesterase (AChE) small molecule antagonists: enzyme-based qHTS assay with human liver microsomes (AID 1347399; calls by dose curve; note: nearly all actives have a fitted effect of over 60% in size; note: potency is the fitted concentration of half-maximal effect); settings: Potency: qHTS inhibition
How it was run: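 Recombinant human AChE (50 mU/mL in the enzyme mix) and human liver microsomes (0.25 mg/mL final) were preincubated with compound and NADPH (0.25 mg/mL final) for 30 min at 37 C. Acetylthiocholine/DTNB was then added; thiocholine was read colorimetrically after 10 min at room temperature.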

[13] = target: Cytochrome P450 1A2 (Homo sapiens) (UniProt P05177); experiment: Cytochrome P450 Family 1 Subfamily A Member 2 (CYP1A2) small molecule antagonists: luciferase reporter qHTS assay (AID 1671199)
How it was run: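 Quantitative high-throughput format using the P450-Glo CYP1A2 system. Reaction initiated by NADPH regeneration solution, 1 h at room temperature, then stopped with detection reagent; luminescence measured 20 min later.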

[14] = target: Voltage-gated inwardly rectifying potassium channel KCNH2 (Homo sapiens) (UniProt Q12809); experiment: Human Ether-a-go-go-Related Gene (hERG) channel small molecule antagonists: fluorescence cell-based qHTS assay (AID 1671200); note: nearly all actives have a fitted effect of over 50% in size; note: potency is the fitted concentration of half-maximal effect;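 for activity change, negative = inhibition: hERG-expressing U2OS cells given a thallium stimulus after FluxOR II dye loading; series mostly up to about 77 µM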
How it was run: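 Thallium served as the potassium surrogate; its influx into dye-loaded U2OS cells carrying the channel was measured by fluorescence over 2 min.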

[15] = target: Acetylcholinesterase (Homo sapiens) (UniProt P22303); experiment: Acetylcholinesterase (AChE) small molecule antagonists: enzyme-based qHTS assay (AID 1347397; calls by dose curve; note: nearly all actives have a fitted effect of over 55% in size); settings: Potency: AChE enzyme activity inhibition
How it was run: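 Compound or DMSO vehicle was pin-transferred onto recombinant human AChE (50 mU/mL as dispensed) and left 30 min at room temperature. Acetylthiocholine with DTNB then started the reaction, read colorimetrically 10 min later.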

[16] = target: Cytochrome P450 3A4 (Homo sapiens) (UniProt P08684); experiment: Cytochrome P450 Family 3 Subfamily A Member 4 (CYP3A4) small molecule antagonists: luciferase reporter qHTS assay (AID 1671201); note: nearly all actives have a fitted effect of over 50% in size; note: potency is the fitted concentration of half-maximal effect; for activity change, negative = inhibition: series mostly up to about 120 µM
How it was run: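 Relative luminescence units after 20 min with luciferin detection reagent served as read-out. Beforehand, CYP3A4 turned over a proluciferin substrate for 1 h at room temperature with NADPH regeneration, following 10 min compound preincubation.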
% is set by controls: 0 for no effect and ±100 for the full control effect.

Sequence of Cytochrome P450 3A4 (Homo sapiens) (P08684 whole entry, looked up): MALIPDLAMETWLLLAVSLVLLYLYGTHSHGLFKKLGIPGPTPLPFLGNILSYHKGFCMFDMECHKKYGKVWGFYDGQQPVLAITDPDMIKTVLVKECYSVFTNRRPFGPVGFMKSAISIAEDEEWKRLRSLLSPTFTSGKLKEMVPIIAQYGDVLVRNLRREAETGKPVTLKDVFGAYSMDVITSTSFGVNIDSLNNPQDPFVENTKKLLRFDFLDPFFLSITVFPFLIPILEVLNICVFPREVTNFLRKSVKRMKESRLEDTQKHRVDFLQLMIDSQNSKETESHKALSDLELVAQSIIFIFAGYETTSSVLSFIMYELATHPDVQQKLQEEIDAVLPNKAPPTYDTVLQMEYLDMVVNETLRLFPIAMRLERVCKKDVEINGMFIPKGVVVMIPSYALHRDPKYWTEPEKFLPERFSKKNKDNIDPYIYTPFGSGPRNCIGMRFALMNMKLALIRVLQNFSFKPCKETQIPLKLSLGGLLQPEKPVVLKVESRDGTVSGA
Sequence of Cytochrome P450 1A2 (Homo sapiens) (P05177 whole entry, looked up): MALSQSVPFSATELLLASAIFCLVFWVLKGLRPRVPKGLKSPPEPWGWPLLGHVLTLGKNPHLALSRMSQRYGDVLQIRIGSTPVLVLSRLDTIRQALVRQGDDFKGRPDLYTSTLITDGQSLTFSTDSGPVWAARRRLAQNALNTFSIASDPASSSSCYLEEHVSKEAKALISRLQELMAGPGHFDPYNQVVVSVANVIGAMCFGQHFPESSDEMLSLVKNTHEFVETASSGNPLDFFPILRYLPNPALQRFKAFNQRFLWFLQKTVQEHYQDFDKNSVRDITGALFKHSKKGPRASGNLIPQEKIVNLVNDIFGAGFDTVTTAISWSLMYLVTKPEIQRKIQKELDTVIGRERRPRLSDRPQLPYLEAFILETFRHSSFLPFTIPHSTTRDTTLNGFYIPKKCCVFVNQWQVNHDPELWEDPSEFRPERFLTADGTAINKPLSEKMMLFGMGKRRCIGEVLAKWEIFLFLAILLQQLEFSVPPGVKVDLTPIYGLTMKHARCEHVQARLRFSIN
Sequence of Voltage-gated inwardly rectifying potassium channel KCNH2 (Homo sapiens) (Q12809 whole entry, looked up): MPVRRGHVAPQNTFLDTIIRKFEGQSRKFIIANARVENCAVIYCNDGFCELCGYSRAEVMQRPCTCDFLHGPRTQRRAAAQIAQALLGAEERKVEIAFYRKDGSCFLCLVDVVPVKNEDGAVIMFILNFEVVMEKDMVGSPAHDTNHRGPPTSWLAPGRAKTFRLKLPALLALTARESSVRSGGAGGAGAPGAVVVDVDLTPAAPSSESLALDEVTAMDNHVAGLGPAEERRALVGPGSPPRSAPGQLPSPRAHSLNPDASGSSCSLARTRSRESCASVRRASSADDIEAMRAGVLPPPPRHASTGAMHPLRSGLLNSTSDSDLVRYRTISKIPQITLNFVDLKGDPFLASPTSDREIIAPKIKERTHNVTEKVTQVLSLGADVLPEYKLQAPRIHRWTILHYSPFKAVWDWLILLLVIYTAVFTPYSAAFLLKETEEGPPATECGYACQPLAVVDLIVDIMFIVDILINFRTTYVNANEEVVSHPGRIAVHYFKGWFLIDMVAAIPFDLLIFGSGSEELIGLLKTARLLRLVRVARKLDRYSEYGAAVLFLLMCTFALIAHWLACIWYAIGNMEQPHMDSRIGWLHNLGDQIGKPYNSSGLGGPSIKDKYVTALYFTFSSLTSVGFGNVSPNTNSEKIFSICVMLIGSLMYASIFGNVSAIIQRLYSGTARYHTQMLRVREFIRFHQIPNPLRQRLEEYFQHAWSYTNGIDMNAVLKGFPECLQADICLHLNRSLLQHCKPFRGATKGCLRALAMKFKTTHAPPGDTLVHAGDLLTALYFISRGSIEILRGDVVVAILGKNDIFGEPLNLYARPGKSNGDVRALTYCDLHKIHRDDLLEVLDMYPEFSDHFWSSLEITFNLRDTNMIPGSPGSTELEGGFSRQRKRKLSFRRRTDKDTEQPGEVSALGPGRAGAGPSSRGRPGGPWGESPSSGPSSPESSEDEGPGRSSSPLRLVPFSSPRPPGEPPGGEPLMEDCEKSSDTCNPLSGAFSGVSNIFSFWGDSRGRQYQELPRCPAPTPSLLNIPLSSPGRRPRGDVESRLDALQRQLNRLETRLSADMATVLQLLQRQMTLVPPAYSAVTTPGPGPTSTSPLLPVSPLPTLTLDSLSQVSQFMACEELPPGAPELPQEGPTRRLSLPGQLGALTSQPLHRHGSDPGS
Sequence of Cytochrome P450 2C19 (Homo sapiens) (P33261 whole entry, looked up): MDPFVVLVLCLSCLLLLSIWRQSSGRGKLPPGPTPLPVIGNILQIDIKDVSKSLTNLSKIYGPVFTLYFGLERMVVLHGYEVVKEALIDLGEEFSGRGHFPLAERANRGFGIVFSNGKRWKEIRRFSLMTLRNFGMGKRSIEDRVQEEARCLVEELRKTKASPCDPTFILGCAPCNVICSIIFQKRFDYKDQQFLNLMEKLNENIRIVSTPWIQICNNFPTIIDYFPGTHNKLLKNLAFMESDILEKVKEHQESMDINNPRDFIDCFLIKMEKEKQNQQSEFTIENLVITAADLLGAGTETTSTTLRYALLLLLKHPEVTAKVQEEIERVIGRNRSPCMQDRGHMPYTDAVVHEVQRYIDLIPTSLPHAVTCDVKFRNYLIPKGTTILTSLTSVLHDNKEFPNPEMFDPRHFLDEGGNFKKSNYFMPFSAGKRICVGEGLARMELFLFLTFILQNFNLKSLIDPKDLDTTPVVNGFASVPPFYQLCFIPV
Sequence of Cytochrome P450 2C9 (Homo sapiens) (P11712 whole entry, looked up): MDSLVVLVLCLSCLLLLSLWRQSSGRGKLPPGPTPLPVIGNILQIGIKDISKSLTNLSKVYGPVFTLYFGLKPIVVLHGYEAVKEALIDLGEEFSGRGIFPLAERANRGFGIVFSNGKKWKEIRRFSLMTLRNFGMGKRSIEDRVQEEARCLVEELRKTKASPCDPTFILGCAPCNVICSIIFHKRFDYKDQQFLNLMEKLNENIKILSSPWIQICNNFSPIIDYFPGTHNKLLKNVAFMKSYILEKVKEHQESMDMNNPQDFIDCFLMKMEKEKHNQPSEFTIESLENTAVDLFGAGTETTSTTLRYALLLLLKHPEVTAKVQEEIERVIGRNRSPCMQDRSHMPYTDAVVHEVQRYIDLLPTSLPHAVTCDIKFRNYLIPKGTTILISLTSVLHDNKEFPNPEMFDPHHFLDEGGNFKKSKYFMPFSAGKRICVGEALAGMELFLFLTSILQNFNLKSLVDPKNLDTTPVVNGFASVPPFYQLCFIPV
Sequence of Cytochrome P450 2D6 (Homo sapiens) (P10635 whole entry, looked up): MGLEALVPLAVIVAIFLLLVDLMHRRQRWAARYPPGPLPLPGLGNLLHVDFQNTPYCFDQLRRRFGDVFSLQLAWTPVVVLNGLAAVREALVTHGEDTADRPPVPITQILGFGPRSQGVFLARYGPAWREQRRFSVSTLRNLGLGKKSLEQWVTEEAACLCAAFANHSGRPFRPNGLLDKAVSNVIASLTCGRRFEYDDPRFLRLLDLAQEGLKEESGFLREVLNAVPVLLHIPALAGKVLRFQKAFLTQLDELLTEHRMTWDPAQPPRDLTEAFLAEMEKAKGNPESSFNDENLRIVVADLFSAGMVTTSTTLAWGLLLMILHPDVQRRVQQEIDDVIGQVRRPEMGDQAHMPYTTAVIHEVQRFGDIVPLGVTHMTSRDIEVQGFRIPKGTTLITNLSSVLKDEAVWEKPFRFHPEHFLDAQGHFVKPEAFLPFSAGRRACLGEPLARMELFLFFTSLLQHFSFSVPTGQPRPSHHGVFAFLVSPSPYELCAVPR
Sequence of Acetylcholinesterase (Homo sapiens) (P22303 whole entry, looked up): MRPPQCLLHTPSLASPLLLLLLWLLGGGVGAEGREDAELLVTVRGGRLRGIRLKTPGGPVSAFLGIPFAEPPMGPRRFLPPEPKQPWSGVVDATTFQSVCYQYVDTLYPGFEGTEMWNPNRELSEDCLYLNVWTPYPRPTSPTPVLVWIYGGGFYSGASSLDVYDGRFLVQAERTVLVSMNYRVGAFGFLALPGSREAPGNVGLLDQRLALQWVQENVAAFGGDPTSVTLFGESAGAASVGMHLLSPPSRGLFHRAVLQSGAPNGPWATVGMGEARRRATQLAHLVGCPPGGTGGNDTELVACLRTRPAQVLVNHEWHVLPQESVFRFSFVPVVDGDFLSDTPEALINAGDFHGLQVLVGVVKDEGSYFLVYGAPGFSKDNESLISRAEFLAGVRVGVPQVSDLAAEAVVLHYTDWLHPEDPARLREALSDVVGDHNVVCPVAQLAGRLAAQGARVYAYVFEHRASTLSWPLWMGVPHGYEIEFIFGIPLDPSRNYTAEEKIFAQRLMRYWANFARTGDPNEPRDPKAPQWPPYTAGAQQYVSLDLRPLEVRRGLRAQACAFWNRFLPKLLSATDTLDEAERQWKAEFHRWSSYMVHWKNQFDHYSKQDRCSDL
Sequence of Nuclear receptor subfamily 1 group I member 2 (Homo sapiens) (O75469 whole entry, looked up): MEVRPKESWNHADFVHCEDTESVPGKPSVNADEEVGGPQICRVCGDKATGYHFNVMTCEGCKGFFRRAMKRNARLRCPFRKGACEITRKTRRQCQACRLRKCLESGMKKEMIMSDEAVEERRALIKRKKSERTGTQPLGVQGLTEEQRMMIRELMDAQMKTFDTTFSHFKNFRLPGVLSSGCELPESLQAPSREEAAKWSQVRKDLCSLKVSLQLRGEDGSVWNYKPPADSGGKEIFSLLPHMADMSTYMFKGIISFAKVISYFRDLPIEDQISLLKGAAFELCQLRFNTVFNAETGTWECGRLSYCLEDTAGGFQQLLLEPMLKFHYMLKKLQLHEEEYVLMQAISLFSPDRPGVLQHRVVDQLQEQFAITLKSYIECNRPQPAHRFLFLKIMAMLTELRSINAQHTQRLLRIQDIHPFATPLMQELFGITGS

CC(C)COP(=O)(OCC(C)C)OCC(C)C
inactive: Potency [1] | Potency [2] | Potency [3] | Potency [4] | Potency [5] | Potency [6] | Potency [7] | Potency [8] | Potency [9] | Potency [10] | Potency [11]

CCCSC(=O)Cl
inactive: Potency [1] | Potency [2] | Potency [3] | Potency [4] | Potency [5] | Potency [6] | Potency [7] | Potency [8] | Potency [12] | Potency [9] | Potency [10] | Potency [11] | Potency [13] | Potency [14]

CC(C)NCC(O)c1ccc(N)c(C#N)c1 (stereo unspecified)
inactive: Potency [1] | Potency [2] | Potency [3] | Potency [4] | Potency [5] | Potency [7] | Potency [15] | Potency [12] | Potency [14]

CC1=C(C(=O)O)N2C(=O)[C@@H](N)[C@H]2SC1
inactive: activity change, negative = cytotoxicity [1] 20.6% [at 19 µM] | caspase activation [2] -0.113% [at 19 µM] | activity change, negative = cytotoxicity [3] 7.27% [at 19 µM] | caspase-3/7 activation [4] 0.154% [at 19 µM] | activity change, negative = cytotoxicity [5] 0.509% [at 19 µM] | activation [6] -3.97% [at 19 µM] | activity, negative = inhibition [7] 0.304% [at 23.6 µM] | activity change, negative = inhibition [8] 0.138% [at 23.8 µM] | activity change, negative = inhibition [12] 2.02% [at 23.6 µM] | activity change, negative = inhibition [9] -15.2% [at 23.6 µM] | activity change, negative = inhibition [10] -10.3% [at 23.6 µM] | activity change, negative = inhibition [11] 5.86% [at 23.6 µM] | activity change, negative = inhibition [13] 13% [at 23.6 µM] | activity change, negative = inhibition [14] 3.94% [at 15.8 µM] | activity change, negative = inhibition [16] 11.3% [at 23.6 µM]

CC(CC(C#N)(c1ccccc1)c1ccccc1)N(C)C (stereo unspecified)
inactive: Potency [2] | Potency [3] | Potency [4] | Potency [5] | Potency [6] | Potency [7] | Potency [8] | Potency [12] | Potency [11]
active: Potency [1] 48.3 µM | Potency [9] 11.2 µM | Potency [14] 27.4 µM

CNCC(=O)c1ccc(O)c(O)c1
inactive: Potency [1] | Potency [2] | Potency [3] | Potency [4] | Potency [5] | Potency [6] | Potency [7] | Potency [8] | Potency [12] | Potency [9] | Potency [10] | Potency [11] | Potency [13] | Potency [16]

COP(N)(=S)Oc1ccccc1C(=O)OC(C)C (stereo unspecified)
inactive: Potency [1] | Potency [2] | Potency [3] | Potency [4] | Potency [5] | Potency [15] | Potency [8] | Potency [14]
active: Potency [12] 2.83 µM | Potency [9] 31.7 µM | Potency [10] 0.178 µM | Potency [11] 6.33 µM

c1ccc(N2CCNCC2)cc1
inactive: Potency [1] | Potency [2] | Potency [3] | Potency [4] | Potency [5] | Potency [6] | Potency [7] | Potency [8] | Potency [12] | Potency [9] | Potency [10] | Potency [11] | Potency [14] | Potency [16]

Nc1n[nH]c(N)n1
inactive: Potency [1] | Potency [2] | Potency [3] | Potency [4] | Potency [5] | Potency [6] | Potency [7] | Potency [8] | Potency [12] | Potency [10] | Potency [11] | Potency [14]

CSc1ccc(C(=O)C(C)(C)N2CCOCC2)cc1
inactive: Potency [1] | Potency [2] | Potency [3] | Potency [4] | Potency [5] | Potency [7] | Potency [15] | Potency [8] | Potency [12]
active: Potency [9] 2.52 µM | Potency [10] 1.12 µM | Potency [11] 20 µM | Potency [16] 2 µM
